Experimental data published in ChEMBL document CHEMBL1961873, “Compounds: GSK PKIS; Assays: Nanosyn kinase panel” (2012).

Tests used:
[1] = biological target: RAC-alpha serine/threonine-protein kinase (Homo sapiens) (UniProt P31749); settings: at 0.1 µM
[2] = biological target: RAC-alpha serine/threonine-protein kinase (Homo sapiens) (UniProt P31749); settings: at 1 µM
[3] = biological target: RAC-beta serine/threonine-protein kinase (Homo sapiens) (UniProt P31751); settings: at 0.1 µM
[4] = biological target: RAC-beta serine/threonine-protein kinase (Homo sapiens) (UniProt P31751); settings: at 1 µM
[5] = biological target: RAC-gamma serine/threonine-protein kinase (Homo sapiens) (UniProt Q9Y243); settings: at 0.1 µM
[6] = biological target: RAC-gamma serine/threonine-protein kinase (Homo sapiens) (UniProt Q9Y243); settings: at 1 µM
[7] = biological target: G protein-coupled receptor kinase 6 (Homo sapiens) (UniProt P43250); settings: at 0.1 µM
[8] = biological target: G protein-coupled receptor kinase 6 (Homo sapiens) (UniProt P43250); settings: at 1 µM
[9] = biological target: T1, Rhodopsin kinase GRK7 (Homo sapiens) (UniProt Q8WTQ7); settings: at 0.1 µM
T1 sequence (whole entry): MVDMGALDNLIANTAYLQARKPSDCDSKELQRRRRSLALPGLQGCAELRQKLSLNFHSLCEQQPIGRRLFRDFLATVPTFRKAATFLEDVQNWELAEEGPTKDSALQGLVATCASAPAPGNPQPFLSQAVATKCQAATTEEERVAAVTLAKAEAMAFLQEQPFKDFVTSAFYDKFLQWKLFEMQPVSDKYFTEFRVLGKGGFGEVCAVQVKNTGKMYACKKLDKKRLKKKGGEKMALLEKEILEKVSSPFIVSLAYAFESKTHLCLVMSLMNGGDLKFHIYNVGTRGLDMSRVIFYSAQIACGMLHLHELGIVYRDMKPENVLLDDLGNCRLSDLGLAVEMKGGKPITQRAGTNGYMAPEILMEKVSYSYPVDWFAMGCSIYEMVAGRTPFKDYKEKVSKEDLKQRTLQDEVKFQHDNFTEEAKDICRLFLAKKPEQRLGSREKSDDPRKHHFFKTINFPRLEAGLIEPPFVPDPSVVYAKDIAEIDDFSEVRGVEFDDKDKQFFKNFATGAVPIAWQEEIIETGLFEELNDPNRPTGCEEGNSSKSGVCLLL

[10] = biological target: T1, Rhodopsin kinase GRK7 (Homo sapiens); settings: at 1 µM
[11] = biological target: Serine/threonine-protein kinase MRCK alpha (Homo sapiens) (UniProt Q5VT25); settings: at 0.1 µM
[12] = biological target: Serine/threonine-protein kinase MRCK alpha (Homo sapiens) (UniProt Q5VT25); settings: at 1 µM
[13] = biological target: Serine/threonine-protein kinase MRCK beta (Homo sapiens) (UniProt Q9Y5S2); settings: at 0.1 µM
[14] = biological target: Serine/threonine-protein kinase MRCK beta (Homo sapiens) (UniProt Q9Y5S2); settings: at 1 µM
[15] = biological target: Ribosomal protein S6 kinase alpha-5 (Homo sapiens) (UniProt O75582); settings: at 0.1 µM
[16] = biological target: Ribosomal protein S6 kinase alpha-5 (Homo sapiens) (UniProt O75582); settings: at 1 µM
[17] = biological target: Ribosomal protein S6 kinase alpha-4 (Homo sapiens) (UniProt O75676); settings: at 0.1 µM
[18] = biological target: Ribosomal protein S6 kinase alpha-4 (Homo sapiens) (UniProt O75676); settings: at 1 µM
[19] = biological target: Ribosomal protein S6 kinase beta-1 (Homo sapiens) (UniProt P23443); settings: at 0.1 µM
[20] = biological target: Ribosomal protein S6 kinase beta-1 (Homo sapiens) (UniProt P23443); settings: at 1 µM

Sequence of Ribosomal protein S6 kinase beta-1 (Homo sapiens) (P23443 whole entry, looked up): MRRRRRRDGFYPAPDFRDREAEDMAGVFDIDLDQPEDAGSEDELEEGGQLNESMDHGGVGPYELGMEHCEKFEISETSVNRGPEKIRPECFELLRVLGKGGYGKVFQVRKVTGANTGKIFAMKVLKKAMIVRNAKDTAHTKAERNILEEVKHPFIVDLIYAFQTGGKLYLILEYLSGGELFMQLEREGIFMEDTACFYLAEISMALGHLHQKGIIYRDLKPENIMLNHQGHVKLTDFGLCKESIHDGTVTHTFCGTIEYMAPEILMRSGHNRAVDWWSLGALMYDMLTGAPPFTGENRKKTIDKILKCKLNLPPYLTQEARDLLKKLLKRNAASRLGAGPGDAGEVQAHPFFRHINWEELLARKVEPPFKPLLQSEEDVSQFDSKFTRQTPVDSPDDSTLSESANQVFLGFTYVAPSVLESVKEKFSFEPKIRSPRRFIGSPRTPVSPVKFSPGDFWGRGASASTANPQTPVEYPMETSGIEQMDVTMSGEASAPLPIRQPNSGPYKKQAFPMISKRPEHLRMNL
Sequence of Serine/threonine-protein kinase MRCK alpha (Homo sapiens) (Q5VT25 whole entry): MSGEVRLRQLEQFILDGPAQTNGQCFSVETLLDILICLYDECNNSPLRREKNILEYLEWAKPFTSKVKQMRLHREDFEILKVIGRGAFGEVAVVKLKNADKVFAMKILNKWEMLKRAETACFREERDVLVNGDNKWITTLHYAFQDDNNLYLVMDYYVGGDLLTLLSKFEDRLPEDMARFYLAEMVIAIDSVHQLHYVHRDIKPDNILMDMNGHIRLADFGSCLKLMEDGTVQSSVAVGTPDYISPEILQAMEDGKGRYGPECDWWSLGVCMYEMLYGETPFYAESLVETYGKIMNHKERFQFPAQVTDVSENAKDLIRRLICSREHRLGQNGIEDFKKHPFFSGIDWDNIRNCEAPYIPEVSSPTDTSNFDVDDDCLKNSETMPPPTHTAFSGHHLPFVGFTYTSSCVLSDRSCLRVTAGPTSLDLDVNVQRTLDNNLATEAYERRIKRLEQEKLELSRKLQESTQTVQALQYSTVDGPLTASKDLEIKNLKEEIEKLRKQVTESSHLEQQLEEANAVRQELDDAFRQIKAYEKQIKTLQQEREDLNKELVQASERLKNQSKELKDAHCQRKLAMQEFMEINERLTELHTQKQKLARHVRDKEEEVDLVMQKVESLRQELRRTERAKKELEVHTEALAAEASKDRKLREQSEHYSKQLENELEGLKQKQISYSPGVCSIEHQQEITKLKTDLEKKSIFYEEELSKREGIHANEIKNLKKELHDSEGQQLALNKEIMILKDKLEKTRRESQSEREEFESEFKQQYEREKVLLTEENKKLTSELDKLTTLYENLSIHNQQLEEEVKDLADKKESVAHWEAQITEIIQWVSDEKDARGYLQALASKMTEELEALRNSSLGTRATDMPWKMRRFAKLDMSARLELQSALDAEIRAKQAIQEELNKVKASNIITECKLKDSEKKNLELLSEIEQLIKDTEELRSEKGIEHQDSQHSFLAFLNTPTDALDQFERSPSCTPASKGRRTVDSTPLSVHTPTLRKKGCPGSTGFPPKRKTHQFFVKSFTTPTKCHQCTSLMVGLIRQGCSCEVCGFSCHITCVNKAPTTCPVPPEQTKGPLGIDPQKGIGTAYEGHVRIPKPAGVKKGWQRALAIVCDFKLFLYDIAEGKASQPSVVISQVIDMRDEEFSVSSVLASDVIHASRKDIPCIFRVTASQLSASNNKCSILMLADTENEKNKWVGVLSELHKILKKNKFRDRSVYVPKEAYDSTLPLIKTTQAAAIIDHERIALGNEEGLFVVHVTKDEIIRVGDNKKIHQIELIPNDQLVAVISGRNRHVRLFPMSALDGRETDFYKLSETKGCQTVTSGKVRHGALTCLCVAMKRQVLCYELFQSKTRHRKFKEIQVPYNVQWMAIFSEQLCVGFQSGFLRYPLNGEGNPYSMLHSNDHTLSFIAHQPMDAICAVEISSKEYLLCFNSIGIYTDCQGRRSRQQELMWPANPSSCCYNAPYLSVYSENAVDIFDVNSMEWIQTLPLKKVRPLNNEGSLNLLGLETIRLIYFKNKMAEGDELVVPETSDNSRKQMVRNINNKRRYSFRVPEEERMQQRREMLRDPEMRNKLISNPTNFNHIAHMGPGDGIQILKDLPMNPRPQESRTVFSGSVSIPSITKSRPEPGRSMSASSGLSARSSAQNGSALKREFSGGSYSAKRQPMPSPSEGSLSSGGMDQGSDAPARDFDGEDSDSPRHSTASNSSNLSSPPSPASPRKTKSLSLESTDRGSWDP
Sequence of RAC-gamma serine/threonine-protein kinase (Homo sapiens) (Q9Y243 whole entry): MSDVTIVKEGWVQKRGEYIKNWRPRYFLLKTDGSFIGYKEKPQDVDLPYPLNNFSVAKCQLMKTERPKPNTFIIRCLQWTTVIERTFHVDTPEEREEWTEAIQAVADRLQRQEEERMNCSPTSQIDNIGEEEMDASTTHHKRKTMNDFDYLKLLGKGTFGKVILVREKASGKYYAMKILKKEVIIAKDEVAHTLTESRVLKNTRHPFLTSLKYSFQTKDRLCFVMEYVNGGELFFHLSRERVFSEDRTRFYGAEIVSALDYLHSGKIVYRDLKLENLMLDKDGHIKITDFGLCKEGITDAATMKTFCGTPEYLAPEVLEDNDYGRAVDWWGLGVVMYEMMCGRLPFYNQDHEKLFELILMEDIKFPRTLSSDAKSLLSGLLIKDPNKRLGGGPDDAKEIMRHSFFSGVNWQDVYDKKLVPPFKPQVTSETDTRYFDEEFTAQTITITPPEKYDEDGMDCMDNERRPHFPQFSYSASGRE
Sequence of RAC-beta serine/threonine-protein kinase (Homo sapiens) (P31751 whole entry): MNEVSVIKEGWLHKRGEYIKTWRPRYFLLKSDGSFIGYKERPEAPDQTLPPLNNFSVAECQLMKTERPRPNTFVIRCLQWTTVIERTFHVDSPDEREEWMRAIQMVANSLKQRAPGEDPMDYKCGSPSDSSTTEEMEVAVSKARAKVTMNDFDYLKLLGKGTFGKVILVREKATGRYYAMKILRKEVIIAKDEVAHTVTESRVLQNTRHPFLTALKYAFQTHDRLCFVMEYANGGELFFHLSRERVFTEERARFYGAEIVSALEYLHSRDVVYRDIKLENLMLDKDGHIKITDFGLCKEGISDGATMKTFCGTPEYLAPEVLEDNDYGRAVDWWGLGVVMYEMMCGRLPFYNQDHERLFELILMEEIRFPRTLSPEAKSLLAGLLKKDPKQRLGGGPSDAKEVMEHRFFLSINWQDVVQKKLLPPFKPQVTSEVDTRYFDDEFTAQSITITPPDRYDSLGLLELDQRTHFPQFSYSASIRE
Sequence of Ribosomal protein S6 kinase alpha-5 (Homo sapiens) (O75582 whole entry, looked up): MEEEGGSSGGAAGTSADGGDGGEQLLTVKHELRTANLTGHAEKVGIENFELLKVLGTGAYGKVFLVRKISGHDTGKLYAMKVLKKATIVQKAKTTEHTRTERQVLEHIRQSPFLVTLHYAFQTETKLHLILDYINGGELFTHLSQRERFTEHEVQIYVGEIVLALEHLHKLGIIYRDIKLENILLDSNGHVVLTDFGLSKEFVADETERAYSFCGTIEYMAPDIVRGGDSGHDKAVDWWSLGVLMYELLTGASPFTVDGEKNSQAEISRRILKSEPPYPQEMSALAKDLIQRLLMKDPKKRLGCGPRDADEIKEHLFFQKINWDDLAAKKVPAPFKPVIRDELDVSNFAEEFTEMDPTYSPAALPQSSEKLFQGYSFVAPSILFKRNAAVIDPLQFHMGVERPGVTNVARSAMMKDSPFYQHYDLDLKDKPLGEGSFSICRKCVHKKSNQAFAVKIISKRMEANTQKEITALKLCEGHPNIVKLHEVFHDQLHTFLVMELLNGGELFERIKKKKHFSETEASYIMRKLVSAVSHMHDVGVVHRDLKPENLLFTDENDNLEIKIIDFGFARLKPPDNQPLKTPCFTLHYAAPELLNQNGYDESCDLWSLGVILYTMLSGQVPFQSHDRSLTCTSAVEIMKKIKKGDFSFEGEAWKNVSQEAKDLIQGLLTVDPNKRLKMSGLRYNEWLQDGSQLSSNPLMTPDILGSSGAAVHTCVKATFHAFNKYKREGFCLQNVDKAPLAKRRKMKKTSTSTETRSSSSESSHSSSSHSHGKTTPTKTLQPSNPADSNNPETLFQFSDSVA
Sequence of RAC-alpha serine/threonine-protein kinase (Homo sapiens) (P31749 whole entry): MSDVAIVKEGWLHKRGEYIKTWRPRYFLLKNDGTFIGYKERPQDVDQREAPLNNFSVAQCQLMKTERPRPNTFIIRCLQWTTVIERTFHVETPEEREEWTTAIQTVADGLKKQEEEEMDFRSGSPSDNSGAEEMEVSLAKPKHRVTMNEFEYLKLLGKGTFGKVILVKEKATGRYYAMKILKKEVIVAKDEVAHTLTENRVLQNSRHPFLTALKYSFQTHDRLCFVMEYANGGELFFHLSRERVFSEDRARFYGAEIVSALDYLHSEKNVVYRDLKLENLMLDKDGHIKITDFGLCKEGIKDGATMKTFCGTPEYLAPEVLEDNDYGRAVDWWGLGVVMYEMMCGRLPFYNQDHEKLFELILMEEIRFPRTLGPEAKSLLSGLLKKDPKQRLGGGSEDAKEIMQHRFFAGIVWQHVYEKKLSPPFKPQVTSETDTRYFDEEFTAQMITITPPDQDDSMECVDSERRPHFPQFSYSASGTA
Sequence of G protein-coupled receptor kinase 6 (Homo sapiens) (P43250 whole entry, looked up): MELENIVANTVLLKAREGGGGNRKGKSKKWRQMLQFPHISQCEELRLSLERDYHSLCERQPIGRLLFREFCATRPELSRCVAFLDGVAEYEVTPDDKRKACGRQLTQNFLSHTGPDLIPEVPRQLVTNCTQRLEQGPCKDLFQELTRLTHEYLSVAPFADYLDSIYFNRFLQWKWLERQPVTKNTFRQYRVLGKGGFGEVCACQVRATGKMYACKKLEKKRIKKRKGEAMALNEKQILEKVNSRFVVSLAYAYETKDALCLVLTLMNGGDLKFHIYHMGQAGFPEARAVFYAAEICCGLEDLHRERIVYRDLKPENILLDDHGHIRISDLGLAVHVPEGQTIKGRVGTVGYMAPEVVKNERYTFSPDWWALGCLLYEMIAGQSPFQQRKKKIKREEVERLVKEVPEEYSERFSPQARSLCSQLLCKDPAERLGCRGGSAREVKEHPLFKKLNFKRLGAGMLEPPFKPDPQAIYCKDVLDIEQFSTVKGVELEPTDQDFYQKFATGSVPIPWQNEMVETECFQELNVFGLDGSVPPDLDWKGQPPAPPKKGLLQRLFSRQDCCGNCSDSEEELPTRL

Structure (SMILES) | inhibition [1] [%] | inhibition [2] [%] | inhibition [3] [%] | inhibition [4] [%] | inhibition [5] [%] | inhibition [6] [%] | inhibition [7] [%] | inhibition [8] [%] | inhibition [9] [%] | inhibition [10] [%] | inhibition [11] [%] | inhibition [12] [%] | inhibition [13] [%] | inhibition [14] [%] | inhibition [15] [%] | inhibition [16] [%] | inhibition [17] [%] | inhibition [18] [%] | inhibition [19] [%] | inhibition [20] [%]
O=C(Nc1n[nH]c2cc(-c3ccccc3)ccc12)C1CC1 | 0.57 | -0.63 | 1.2 | 1.68 | 0.33 | 2.94 | 2.59 | 3.48 | 3.13 | 3.52 | 0.05 | -1.04 | 0.91 | 0.02 | 5.17 | 5.56 | 2.14 | 1.76 | 0.9 | 1.27
COc1cc(C)c(N(C)C(=O)CN(C)C)cc1Nc1nc(Nc2cccc(F)c2C(N)=O)c2cc[nH]c2n1 | -1.91 | -1.8 | -3.1 | -2.1 | -2.47 | -1.39 | 3.68 | 17.8 | -0.46 | -6.16 | 0.58 | 0.78 | 1.08 | 1.21 | 1.09 | 0.49 | 1.07 | 2.79 | 2.18 | 1.42
Cc1ccc(C(=O)NC(C)C)cc1-c1ccc(C(=O)NCC2CC2)cc1 | -2.54 | -2.49 | -4.74 | -3 | -3.94 | -1.32 | -3.15 | -2.12 | -1.17 | -7.32 | 0.02 | -2.08 | 0.15 | 0.39 | -3.69 | -3.9 | -1.65 | -2.17 | -2.1 | -2.29
Fc1ccc(-c2nc3n(c2-c2ccncc2)CCS3)cc1 | -2.42 | -2.29 | -1.68 | -1.83 | -1.74 | -2.44 | 2.79 | -0.16 | 2.77 | 5.18 | 0.18 | 2.85 | 1.28 | 3.22 | 2.74 | 3.92 | 1.65 | 5.1 | 2.08 | 2.54
COc1cc(Nc2ncc(-c3ccccc3)o2)cc(OC)c1OC | -1.72 | -1.61 | -2.18 | -1.88 | -1.76 | 1.14 | -1.02 | -0.02 | 3.87 | -9.33 | 2.53 | 3.73 | 0.08 | 0.86 | 0.23 | 0.82 | -1.71 | 0.02 | -0.45 | 3.55
COc1cccc(/C=N/Nc2ncnc3c2cnn3-c2cccc(OC)c2)c1 | 1.02 | -0.26 | 2.42 | 1.51 | 2.66 | 3.67 | 5.6 | 4.38 | 9.5 | 5.51 | 1.64 | -0.23 | -0.8 | 0.84 | 2.19 | -0.07 | 2.48 | 2.78 | 1.49 | 2.2
O=C(NCC1CC1)c1ccc(-c2cccc(C(=O)NC3CC3)c2)cc1 | 0.06 | 0.79 | 1.68 | 1.73 | 1.52 | 1.7 | 1.72 | -2.28 | 0.75 | -7.67 | 0.69 | -1.55 | 1.52 | 1.09 | 2.45 | 2.84 | 0.7 | 3.88 | 1.49 | 1.03
Fc1ccc(-c2c(-c3ccncc3)nc3n2CCS3)cc1 | -3.71 | -2.76 | -2.67 | -1.63 | -3.31 | -0.46 | 5.32 | 4.18 | 2.86 | 7.9 | 1.61 | 5.14 | 2.15 | 9.93 | 3.9 | 8.14 | 4.42 | 8.86 | 0.97 | 2.52
CCC(=O)Nc1ccc(C)c(-c2ccc(C(=O)NCC3CC3)cc2)c1 | 0.29 | 0.52 | 2.4 | 1.7 | 0.86 | 2.4 | 4.21 | 3.82 | 8.7 | 1.14 | 0 | 1.8 | -0.7 | 0.23 | 0.17 | -0.98 | 1.96 | 2.63 | 0.91 | 1.77
C[C@@H](Oc1cc(-n2cnc3ccc(OC4CCN(C)CC4)cc32)sc1C(N)=O)c1ccccc1Cl | -2.97 | -3.84 | -4.17 | -2.31 | -2.91 | -1.57 | 4.79 | 6.21 | 10.7 | 3.62 | 0.03 | 5.65 | 0.19 | 2.98 | 2.31 | 1.66 | 2.84 | 5.67 | 1.64 | 5.01
FC(F)(F)c1cccc(Nc2nccc(-c3cnn4nc(-c5ccccc5)ccc34)n2)c1 | 0.83 | 0.65 | 0.62 | 1.58 | 0.22 | -2.03 | -2.23 | -0.87 | 4.12 | 6.07 | -4.69 | -0.12 | 0.14 | 0.03 | 1.36 | 0.17 | 1.71 | 0.86 | 1.59 | 0.67
CN(C)CCCNc1nccc(-c2c(-c3ccc(F)cc3)nn3cc(C(F)(F)F)ccc23)n1 | -2.46 | -2.95 | -2.07 | -3.03 | -2.14 | -2.29 | 0.16 | -2.93 | -0.49 | -5.64 | 0.46 | 1.03 | 0.48 | 1.09 | 1.3 | 2.69 | 1.95 | 4.5 | 2.93 | 3.55
NS(=O)(=O)c1ccc(N/N=C2\C(=O)Nc3ccc(C(=O)NCCCn4ccnc4)cc32)cc1 | -0.12 | 0.95 | 2.05 | 2.17 | 0.96 | 2.49 | 5.79 | 16.3 | 7.64 | 18 | 0.3 | 7.89 | 0.34 | 5.24 | 9.46 | 11.1 | 3.85 | 13.7 | 1.91 | 8.54
O=C1Nc2ccccc2/C1=C/Nc1ccc(-n2cncn2)cc1 | 0.19 | -0.09 | 1.56 | 0.9 | 0.39 | 2.21 | 7.2 | 14.8 | 5.5 | 14.9 | 0.72 | 3.59 | 0.37 | 1.08 | 5.48 | 8.54 | 3.95 | 13.4 | 2.05 | 9.06
O=C1Nc2ccc(I)cc2C1=Cc1cc(Br)c(O)c(Br)c1 | 1.14 | 0.96 | 1.72 | 1.1 | 1.78 | 0.85 | 4.84 | 17.8 | 12.1 | 15.5 | 6.44 | 3.97 | -0.53 | 1.27 | 1.69 | 1.77 | 2.87 | 4.68 | 2.06 | 4.52
